Values joined by “and” are separate entries in the source; they are usually repeats but may differ in a detail not shown here. Equal values may be shown once. Results filed as inconclusive are left out. Some compounds were tested as several samples or in several runs, with calls that do not always agree. Active and inactive are the calls of the source. Unless noted, the call rests on the fitted dose curve; in most records, active means well fitted curve in the direction sought with a large enough effect; inconclusive means small, poorly fitted or top-dose-only effect, or another doubt; inactive means no such curve, though single readings can be large; an effect the other way counts as inactive or inconclusive.

Test [1] in a line: qHTS for Inhibitors of the Functional Ribonucleoprotein Complex (vRNP) of Lassa (LASV) Arenavirus: LASV Primary Screen - GLuc reporter signal (AID 1347082; calls by dose curve; tested in HEK293 reporter line; further: series mostly up to about 57 µM; nearly all actives have a fitted effect of over 60% in size).
The nature of test [2]: qHTS for Inhibitors of the Functional Ribonucleoprotein Complex (vRNP) of Lassa (LASV) Arenavirus: Viability assay - alamar blue signal for LASV Primary Screen (AID 1347083; calls by dose curve; tested in HEK293 reporter line; further: series mostly up to about 57 µM; nearly all actives have a fitted effect of over 80% in size).
The nature of test [3]: qHTS for Inhibitors of the Functional Ribonucleoprotein Complex (vRNP) of Lymphocytic Choriomeningitis Arenaviruses (LCMV): Viability assay - alamar blue signal for LCMV Primary Screen (AID 1347085; calls by dose curve; tested in HEK293 reporter line; further: series mostly up to about 57 µM; nearly all actives have a fitted effect of over 80% in size).
Test [4] addresses Nucleoprotein (Lymphocytic choriomeningitis virus (strain Armstrong)) (UniProt P09992). Briefly: qHTS for Inhibitors of the Functional Ribonucleoprotein Complex (vRNP) of Lymphocytic Choriomeningitis Arenaviruses (LCMV): LCMV Primary Screen - GLuc reporter signal (AID 1347086; calls by dose curve; further: series mostly up to about 57 µM; nearly all actives have a fitted effect of over 70% in size).
For test [5], the target named is Nuclear receptor subfamily 1 group I member 3 (Homo sapiens) (UniProt Q14994). The experiment in a line: Primary qHTS for antagonist of constitutive androstane receptor (CAR) against the NCATS DSHEA and TCM libraries (AID 1794836).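 Further: HepG2 cells stably expressing hCAR with CYP2B6 luciferase reporter stimulated by CITCO; series mostly up to about 40 µM.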 In outline:
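HepG2-CYP2B6-hCAR cells, attached 5 h, given compounds plus CITCO agonist […], incubated 24 h at 37 C. Luciferase luminescence read, multiplexed with CellTiter-Fluor viability (Ex/Em 405/540 nm).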

Test [6] is described as follows: KB-8-5-11 P-gp reporter qHTS against the NCATS DSHEA and TCM libraries (AID 1919977). In outline: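 P-gp-overexpressing KB-8-5-11 cells (500/well) were plated in colchicine-free DMEM with 10% FBS, attached ~4 h, then exposed to substance titrations for ~72 h at 37C. Viability was read by CellTiter-Glo luminescence.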
In test [7] the target is Alpha-galactosidase (Coffea arabica) (UniProt Q42656). Briefly: Counterscreen for Glucocerebrosidase Inhibitors: qHTS Assay for Coffee Bean alpha-Galactosidase at pH 4.5 (AID 957). Further: series mostly up to about 77 µM. In outline: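 Green coffee bean enzyme (2 nM final) was incubated with compounds (0.7 nM to 77 uM) and 4-methylumbelliferyl alpha-D-galactopyranoside (80 uM final) in 50 mM citric acid, 0.005% Tween-20, pH 4.5, 20 min at room temperature; AC50 from Hill fits.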

Test [8] shares this target. Briefly: Counterscreen for Glucocerebrosidase Inhibitors: qHTS Assay for Coffee Bean alpha-Galactosidase at pH 5.9 (AID 998). Summed up:
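Green coffee bean enzyme (2 nM) with 4-methylumbelliferyl alpha-D-galactopyranoside (80 uM) in 50 mM citric acid, 0.005% Tween-20, pH 5.9, 20 min at room temperature; compounds 0.7 nM–77 uM. Stopped at pH 10, fluorescence Ex365/Em440; Hill-fit AC50.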

The nature of test [9]: Validation screen for inhibitors of Lassa infection (AID 463096; calls by dose curve; further: potency means the concentration at half of the fitted maximal effect).
The nature of test [10]: Inducers of the Endoplasmic Reticulum Stress Response (ERSR) in human glioma: Validation (AID 504836). Summed up:
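Stably transfected U87-MG glioma cells carrying a GRP78-based luciferase sensor; 16 h compound incubation. Luminescence end-point read 10 min after Bright-Glo addition at room temperature.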

Test [11] addresses Cytochrome P450 3A4 (Homo sapiens) (UniProt P08684). The experiment in a line: qHTS Assay for Inhibitors and Substrates of Cytochrome P450 3A4 (AID 884). Further: nearly all actives have a fitted effect of over 50% in size. Further: potency means the concentration at half of the fitted maximal effect. In outline:
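20 nM human CYP3A4 with 25 uM Luciferin-PPXE (at KM) in 200 mM KPO4, preincubated 10 min with compound; NADPH regeneration started a 60 min RT reaction. Luciferin detected by luminescence, normalized to 57 uM ketoconazole as full inhibition.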

For test [12] the target is unchanged. The experiment in a line: qHTS Assay for Activators of Cytochrome P450 3A4 (AID 885). Further: nearly all actives have a fitted effect of over 65% in size. Summed up:
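20nM CYP3A4 + 25uM Luciferin-PPXE (=KM), 200mM KPO4; cpd 10 min RT; NADPH regen, 60 min RT; stop w/ detection buffer, 20 min; luminescence. Normalized to 57 uM ketoconazole.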

A short description of test [13]: qHTS assay for small molecule agonists of the antioxidant response element (ARE) signaling pathway (AID 651741; active means well fitted activation curve with a large enough effect in the signal ratio; the % refers to the signal ratio; further: potency means the concentration at half of the fitted maximal effect). In outline: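 HepG2 ARE-bla cells plated at 2,000 cells/well and incubated 5 h at 37 C/5% CO2 received 23 nL compound in DMSO. After 16 h at 37 C, LiveBLAzer B/G FRET substrate was applied for 2 h at room temperature and fluorescence read.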
Test [14] addresses M-phase phosphoprotein 8 (Homo sapiens) (UniProt Q99549). The experiment in a line: qHTS Validation Assay for Inhibitors for MPP8 Chromodomain Interactions with Methylated Histone Tails (AID 488949). Further: nearly all actives have a fitted effect of over 55% in size. Further: potency means the concentration at half of the fitted maximal effect. Summed up:
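MPP8 (50 nM) was preincubated with biotinylated H3(1-18)K9me3 peptide (50 nM) in PBS pH 7.4, 0.01% Tween-20 for 30 min at room temperature, then with compounds for 30 min; binding was detected by AlphaScreen.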

Chain of Nucleoprotein (Lymphocytic choriomeningitis virus (strain Armstrong)) (P09992 whole entry, looked up): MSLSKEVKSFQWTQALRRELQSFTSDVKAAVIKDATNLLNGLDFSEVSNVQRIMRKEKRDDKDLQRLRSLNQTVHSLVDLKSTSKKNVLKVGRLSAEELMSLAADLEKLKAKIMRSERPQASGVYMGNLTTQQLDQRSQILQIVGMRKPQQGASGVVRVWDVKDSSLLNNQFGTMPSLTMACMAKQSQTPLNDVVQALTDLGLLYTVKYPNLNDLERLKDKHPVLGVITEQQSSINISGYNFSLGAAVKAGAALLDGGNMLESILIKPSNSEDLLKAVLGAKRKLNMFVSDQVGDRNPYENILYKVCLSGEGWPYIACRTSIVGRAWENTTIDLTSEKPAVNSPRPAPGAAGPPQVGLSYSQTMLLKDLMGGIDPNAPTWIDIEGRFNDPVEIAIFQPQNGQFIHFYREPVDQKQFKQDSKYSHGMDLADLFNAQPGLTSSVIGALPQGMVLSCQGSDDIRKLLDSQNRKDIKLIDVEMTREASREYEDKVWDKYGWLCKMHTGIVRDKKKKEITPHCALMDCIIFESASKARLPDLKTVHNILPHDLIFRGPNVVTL
Chain of Cytochrome P450 3A4 (Homo sapiens) (P08684 whole entry, looked up): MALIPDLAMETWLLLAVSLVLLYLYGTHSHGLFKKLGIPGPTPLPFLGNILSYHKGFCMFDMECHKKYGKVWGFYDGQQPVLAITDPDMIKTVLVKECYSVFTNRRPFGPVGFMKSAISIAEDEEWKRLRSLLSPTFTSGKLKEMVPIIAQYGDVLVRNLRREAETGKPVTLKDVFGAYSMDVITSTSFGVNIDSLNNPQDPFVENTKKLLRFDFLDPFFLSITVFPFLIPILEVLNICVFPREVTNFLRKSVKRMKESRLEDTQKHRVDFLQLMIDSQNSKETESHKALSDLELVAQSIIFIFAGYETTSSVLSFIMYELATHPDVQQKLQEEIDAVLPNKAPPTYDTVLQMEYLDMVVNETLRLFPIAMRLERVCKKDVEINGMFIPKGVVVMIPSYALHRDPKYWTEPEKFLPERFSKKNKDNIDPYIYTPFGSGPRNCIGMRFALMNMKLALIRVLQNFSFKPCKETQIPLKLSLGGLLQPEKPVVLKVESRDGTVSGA
Chain of Alpha-galactosidase (Coffea arabica) (Q42656 whole entry, looked up): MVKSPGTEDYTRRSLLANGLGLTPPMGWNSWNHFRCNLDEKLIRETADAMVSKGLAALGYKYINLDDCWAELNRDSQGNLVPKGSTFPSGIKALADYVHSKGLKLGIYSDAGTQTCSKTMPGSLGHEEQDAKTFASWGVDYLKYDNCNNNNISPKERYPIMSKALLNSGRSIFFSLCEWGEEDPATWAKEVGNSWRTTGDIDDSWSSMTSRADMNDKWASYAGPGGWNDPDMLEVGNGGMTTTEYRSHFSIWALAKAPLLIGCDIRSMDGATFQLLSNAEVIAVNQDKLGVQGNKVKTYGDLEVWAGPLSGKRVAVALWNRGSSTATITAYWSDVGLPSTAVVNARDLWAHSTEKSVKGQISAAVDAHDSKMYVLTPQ
Chain of M-phase phosphoprotein 8 (Homo sapiens) (Q99549 whole entry, looked up): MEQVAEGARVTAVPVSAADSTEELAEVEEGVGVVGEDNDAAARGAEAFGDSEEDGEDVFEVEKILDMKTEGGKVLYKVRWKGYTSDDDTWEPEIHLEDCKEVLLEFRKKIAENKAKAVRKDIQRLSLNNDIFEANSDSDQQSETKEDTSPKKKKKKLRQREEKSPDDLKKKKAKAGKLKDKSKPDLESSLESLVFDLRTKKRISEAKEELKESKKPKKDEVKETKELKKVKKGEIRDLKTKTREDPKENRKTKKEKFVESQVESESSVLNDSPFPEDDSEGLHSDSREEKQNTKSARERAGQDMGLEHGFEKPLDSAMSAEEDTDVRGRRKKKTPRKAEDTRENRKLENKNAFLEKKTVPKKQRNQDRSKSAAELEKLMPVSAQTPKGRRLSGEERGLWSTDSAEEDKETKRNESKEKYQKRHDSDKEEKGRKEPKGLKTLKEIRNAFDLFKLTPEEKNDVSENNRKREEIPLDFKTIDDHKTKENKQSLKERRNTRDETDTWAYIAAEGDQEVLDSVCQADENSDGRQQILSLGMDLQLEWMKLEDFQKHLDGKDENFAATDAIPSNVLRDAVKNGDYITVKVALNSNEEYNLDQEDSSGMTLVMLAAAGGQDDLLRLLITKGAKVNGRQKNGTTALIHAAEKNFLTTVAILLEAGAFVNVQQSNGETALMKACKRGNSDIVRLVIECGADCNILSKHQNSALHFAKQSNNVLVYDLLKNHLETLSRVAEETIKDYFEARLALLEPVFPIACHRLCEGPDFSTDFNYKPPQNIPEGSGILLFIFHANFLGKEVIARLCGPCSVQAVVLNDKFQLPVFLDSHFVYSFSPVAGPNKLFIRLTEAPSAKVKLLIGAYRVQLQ
Chain of Nuclear receptor subfamily 1 group I member 3 (Homo sapiens) (Q14994 whole entry, looked up): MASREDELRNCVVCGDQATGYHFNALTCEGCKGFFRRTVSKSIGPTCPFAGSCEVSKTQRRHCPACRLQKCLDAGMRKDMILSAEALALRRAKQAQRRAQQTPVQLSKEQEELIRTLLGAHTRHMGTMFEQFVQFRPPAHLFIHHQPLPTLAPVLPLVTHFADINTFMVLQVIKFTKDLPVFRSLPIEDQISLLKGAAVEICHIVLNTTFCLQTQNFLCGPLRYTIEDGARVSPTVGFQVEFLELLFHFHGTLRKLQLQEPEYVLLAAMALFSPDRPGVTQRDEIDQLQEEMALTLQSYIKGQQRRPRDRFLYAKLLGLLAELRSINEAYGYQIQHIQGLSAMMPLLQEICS

In the case of `CC(=O)OC/C=C/c1ccccc1`, the Potency result in test [1], in [2], in test [3], in test [4] and in test [5] was “inactive” each time. In [6], the result was inactive.

For `O=C(O)c1ccccc1`, the Potency result in [1], in [2], in test [3] and in test [4] was “inactive” each time. Also, in test [6], the outcome was inactive.

With `O=C(O)/C=C/c1ccc(O)c(O)c1`, the outcome in test [7], in test [8], in test [10] and in test [6] was inactive. For the same compound, the Potency entry in [9], in test [1], in test [2], in test [3], in test [4] and in [5] was “inactive” each time.

Take `O=c1c(-c2ccc(O)cc2)coc2cc(O[C@@H]3O[C@H](CO)[C@H](O)[C@H](O)[C@H]3O)ccc12`: the Potency result in [1], in [2], in test [3], in test [4] and in [5] was “inactive” throughout. In addition, in test [6], the compound was classed as inactive.

On to `COC1=CC(=O)OC(CCc2ccc3c(c2)OCO3)C1` (configuration not stated), for which the Potency in [11] was 2 µM (active). Also, the Potency result in test [12], in test [13], in test [1], in [2], in test [3] and in test [4] was “inactive” in each case.

As for `Cn1cc(C(F)(F)F)nc1-c1ccc(OCC(O)CNCCOc2ccc(O)c(C(N)=O)c2)cc1` (configuration not stated), the Potency result in [9], in test [1], in test [2], in [3] and in [4] was “inactive” in each case.

Consider `CC(C)(C)c1ccc(S(=O)(=O)/C=C/C#N)cc1`, for which the Potency in [9] is 11.2 µM (active). In addition, the Potency result in test [1], in test [2], in test [3] and in test [4] was “inactive” each time.

For `Oc1ccccc1Cl`, the Potency result in [11], in test [13], in test [1], in test [2], in test [3] and in test [4] was “inactive” throughout.

For the compound `N[C@@H](Cc1ccc(F)cc1)C(=O)O`, the Potency result in test [9], in test [1], in [2], in [3] and in test [4] was “inactive” each time.

On to `C=C(C)[C@@H]1CC=C(C=O)CC1`, for which the Potency entry in [1], in [2], in [3] and in test [4] was “inactive” each time. In addition, in test [6], the compound was called inactive.

Consider `C=CC(=C)CCC=C(C)C`, for which the Potency result in test [1], in test [2], in test [3] and in test [4] was “inactive” in each case. The call in [6] was inactive.

On to `c1ccc(Nc2ccc3ccccc3c2)cc1`, for which the Potency entry in test [12], in test [1], in test [2], in [3] and in test [4] was “inactive” in each case. Besides, the Potency in test [13] is 42.2 µM (active) and 54.5 µM (active).

For `Nc1nc2[nH]c(=O)cnc2c(=O)[nH]1`, the call in test [7], in test [8] and in test [10] was inactive. Also, the Potency result in [9], in test [1], in test [2], in test [3] and in test [4] was “inactive” in each case.

As for `CN1CCc2cc(O)c(O)cc2C(c2ccccc2)C1` (configuration not stated), the Potency result in test [9], in [1], in test [2], in test [3] and in [4] was “inactive” in each case.

For `COc1cc([C@@H]2c3cc4c(cc3[C@H](O)C3COC(=O)[C@@H]32)OCO4)cc(OC)c1OC` (some centres not stated), the Potency entry in test [9], in test [14], in [1], in test [2], in test [3] and in test [4] was “inactive” in each case. In addition, the compound was called inactive in test [10].

As for `C=C/C(C)=C/[C@@]1(C)SC(=O)C(C)=C1O`, the Potency entry in [9], in test [1], in test [2], in test [3] and in [4] was “inactive” throughout.

As for `Nc1nc2ccc(Cl)cc2c2nc(-c3ccco3)nn12`, the Potency entry in test [12], in test [9], in test [1], in test [2], in [3] and in test [4] was “inactive” in each case. The compound was called inactive in [7], in test [8] and in test [10]. Moreover, the Potency in [14] is 50.1 µM (active) and inactive.

With `c1ccc2c(c1)-c1cccc3cccc-2c13`, the Potency result in test [11], in test [1], in [2], in test [3] and in test [4] was “inactive” in each case. The Potency entry in test [13] is “inactive and 30.6 µM (active)”.

(Values after PubChem BioAssay (NCATS).)
